Data on 6 compounds can be found in ChEMBL document CHEMBL1961873, “Compounds: GSK PKIS; Assays: Nanosyn kinase panel” (2012).

Structures are written as SMILES.

Assay [1] concerns the target Serine/threonine-protein kinase pim-2 (Homo sapiens) (UniProt Q9P1W9). The conditions noted are these: at 1 µM.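 Note: each value is a mean of the inhibition measurements against the kinase.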
For assay [2], the target named is Serine/threonine-protein kinase pim-3 (Homo sapiens) (UniProt Q86V86). To be noted: at 0.1 µM.
The target is the same in assay [3]. To be noted: at 1 µM.
The target of assay [4] is T1, MAP kinase-activated protein kinase 5 (Homo sapiens) (UniProt Q8IW41).
T1 sequence (whole entry): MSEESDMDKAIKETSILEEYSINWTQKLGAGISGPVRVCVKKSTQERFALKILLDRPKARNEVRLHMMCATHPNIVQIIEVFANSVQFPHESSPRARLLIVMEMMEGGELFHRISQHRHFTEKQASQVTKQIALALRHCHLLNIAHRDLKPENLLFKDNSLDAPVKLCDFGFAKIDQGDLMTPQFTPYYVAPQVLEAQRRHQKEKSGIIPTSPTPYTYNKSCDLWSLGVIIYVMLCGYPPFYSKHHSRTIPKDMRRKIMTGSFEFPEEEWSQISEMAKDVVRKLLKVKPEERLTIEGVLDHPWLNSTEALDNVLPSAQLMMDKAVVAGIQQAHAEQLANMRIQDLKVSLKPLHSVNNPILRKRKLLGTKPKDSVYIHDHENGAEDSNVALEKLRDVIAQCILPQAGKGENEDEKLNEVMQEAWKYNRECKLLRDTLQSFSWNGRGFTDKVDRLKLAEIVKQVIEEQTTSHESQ
To be noted: at 0.1 µM.

Assay [5] concerns the target T1, MAP kinase-activated protein kinase 5 (Homo sapiens). To be noted: at 1 µM.
Assay [6] has as its target Serine/threonine-protein kinase SIK1 (Homo sapiens) (UniProt P57059). To be noted: at 0.1 µM.
Assay [7] shares this target. The conditions noted are these: at 1 µM.
Assay [8] deals with Serine/threonine-protein kinase SIK2 (Homo sapiens) (UniProt Q9H0K1). The conditions noted are these: at 0.1 µM.
Sequence of Serine/threonine-protein kinase SIK2 (Homo sapiens) (Q9H0K1 whole entry, looked up): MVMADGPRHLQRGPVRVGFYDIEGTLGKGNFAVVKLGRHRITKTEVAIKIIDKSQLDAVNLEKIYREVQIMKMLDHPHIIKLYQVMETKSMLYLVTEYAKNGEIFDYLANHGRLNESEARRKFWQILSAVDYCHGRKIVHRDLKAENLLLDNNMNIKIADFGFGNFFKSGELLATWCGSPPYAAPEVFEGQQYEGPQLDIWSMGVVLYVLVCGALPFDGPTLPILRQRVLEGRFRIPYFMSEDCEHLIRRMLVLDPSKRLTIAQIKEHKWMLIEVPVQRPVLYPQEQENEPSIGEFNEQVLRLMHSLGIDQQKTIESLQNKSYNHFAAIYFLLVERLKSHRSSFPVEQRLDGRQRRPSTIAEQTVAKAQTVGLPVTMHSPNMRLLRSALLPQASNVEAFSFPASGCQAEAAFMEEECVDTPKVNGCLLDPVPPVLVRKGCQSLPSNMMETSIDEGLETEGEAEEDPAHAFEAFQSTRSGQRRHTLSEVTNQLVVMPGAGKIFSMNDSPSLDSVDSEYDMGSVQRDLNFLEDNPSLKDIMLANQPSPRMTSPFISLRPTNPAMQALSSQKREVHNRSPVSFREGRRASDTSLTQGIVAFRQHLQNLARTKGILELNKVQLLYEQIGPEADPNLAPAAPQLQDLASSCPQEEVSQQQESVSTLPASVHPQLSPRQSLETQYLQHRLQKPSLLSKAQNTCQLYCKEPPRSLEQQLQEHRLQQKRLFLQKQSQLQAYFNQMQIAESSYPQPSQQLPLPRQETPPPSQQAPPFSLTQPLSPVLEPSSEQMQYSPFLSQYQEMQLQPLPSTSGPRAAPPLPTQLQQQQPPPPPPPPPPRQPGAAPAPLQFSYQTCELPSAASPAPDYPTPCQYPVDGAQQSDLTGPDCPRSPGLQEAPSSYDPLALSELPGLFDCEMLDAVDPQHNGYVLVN
The target is the same in assay [9]. The conditions noted are these: at 1 µM.
Assay [10] deals with T2, Serine/threonine-protein kinase TBK1 (Homo sapiens) (UniProt Q9UHD2).
T2 sequence (whole entry): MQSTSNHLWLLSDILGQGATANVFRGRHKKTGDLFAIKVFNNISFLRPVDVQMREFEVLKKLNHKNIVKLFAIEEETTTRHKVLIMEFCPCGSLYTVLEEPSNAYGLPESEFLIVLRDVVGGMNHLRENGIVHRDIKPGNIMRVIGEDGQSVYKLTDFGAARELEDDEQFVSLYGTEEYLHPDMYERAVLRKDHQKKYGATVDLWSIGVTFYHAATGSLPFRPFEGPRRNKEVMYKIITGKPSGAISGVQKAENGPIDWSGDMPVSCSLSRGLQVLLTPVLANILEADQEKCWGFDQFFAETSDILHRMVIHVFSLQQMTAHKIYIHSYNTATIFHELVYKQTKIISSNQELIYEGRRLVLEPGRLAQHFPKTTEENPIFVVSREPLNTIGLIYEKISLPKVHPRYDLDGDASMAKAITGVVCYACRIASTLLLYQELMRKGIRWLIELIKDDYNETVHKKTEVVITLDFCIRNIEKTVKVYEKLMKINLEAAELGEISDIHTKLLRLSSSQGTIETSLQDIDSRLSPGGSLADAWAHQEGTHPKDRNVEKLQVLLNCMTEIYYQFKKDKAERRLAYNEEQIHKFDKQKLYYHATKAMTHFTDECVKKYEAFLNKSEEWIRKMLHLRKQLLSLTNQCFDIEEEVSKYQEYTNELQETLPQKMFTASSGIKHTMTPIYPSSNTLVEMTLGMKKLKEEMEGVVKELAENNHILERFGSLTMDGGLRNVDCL
The conditions noted are these: at 0.1 µM.

For assay [11], the target named is T2, Serine/threonine-protein kinase TBK1 (Homo sapiens). The conditions noted are these: at 1 µM.
Assay [12] deals with T3, Testis-specific serine/threonine-protein kinase 1 (Homo sapiens) (UniProt Q9BXA7).
T3 sequence (whole entry): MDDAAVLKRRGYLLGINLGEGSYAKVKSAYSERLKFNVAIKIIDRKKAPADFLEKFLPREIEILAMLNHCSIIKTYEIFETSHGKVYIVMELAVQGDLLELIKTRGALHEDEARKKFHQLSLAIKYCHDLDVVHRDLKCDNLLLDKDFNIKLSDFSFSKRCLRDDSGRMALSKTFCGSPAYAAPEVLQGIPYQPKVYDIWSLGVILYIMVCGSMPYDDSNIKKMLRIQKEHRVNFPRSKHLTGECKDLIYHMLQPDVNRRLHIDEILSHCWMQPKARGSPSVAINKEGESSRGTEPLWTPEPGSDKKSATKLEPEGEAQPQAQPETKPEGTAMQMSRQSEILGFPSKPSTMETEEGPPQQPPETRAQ
The conditions noted are these: at 0.1 µM.

The target of assay [13] is T3, Testis-specific serine/threonine-protein kinase 1 (Homo sapiens). To be noted: at 1 µM.
The target in assay [14] is T4, Testis-specific serine/threonine-protein kinase 2 (Homo sapiens) (UniProt Q96PF2).
T4 sequence (whole entry): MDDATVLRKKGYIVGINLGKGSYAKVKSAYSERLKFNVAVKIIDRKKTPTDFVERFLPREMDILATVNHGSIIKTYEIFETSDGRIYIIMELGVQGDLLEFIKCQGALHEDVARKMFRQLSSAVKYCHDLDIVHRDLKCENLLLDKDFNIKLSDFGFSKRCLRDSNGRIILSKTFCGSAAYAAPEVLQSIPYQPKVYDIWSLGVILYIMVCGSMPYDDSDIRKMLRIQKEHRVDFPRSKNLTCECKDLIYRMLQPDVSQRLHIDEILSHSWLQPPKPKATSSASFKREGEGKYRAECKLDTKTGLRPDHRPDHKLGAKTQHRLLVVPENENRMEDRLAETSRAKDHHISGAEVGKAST
To be noted: at 0.1 µM.

Assay [15] deals with T4, Testis-specific serine/threonine-protein kinase 2 (Homo sapiens). The conditions noted are these: at 1 µM.
The target of assay [16] is Casein kinase I isoform alpha (Homo sapiens) (UniProt P48729). To be noted: at 0.1 µM.
Sequence of Casein kinase I isoform alpha (Homo sapiens) (P48729 2-337 limits assumed): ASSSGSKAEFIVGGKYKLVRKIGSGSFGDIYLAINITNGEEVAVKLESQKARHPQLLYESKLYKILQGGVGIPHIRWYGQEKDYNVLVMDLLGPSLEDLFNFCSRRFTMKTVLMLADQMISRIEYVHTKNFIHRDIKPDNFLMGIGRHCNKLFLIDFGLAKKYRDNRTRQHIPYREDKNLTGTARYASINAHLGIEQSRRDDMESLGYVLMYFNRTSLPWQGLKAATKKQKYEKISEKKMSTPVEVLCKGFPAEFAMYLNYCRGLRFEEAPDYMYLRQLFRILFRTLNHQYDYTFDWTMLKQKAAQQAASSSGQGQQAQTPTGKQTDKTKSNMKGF
For assay [17] the target is unchanged. To be noted: at 1 µM.
Assay [18] deals with Casein kinase I isoform gamma-1 (Homo sapiens) (UniProt Q9HCP0). To be noted: at 0.1 µM.
Sequence of Casein kinase I isoform gamma-1 (Homo sapiens) (Q9HCP0 whole entry, looked up, canonical isoform): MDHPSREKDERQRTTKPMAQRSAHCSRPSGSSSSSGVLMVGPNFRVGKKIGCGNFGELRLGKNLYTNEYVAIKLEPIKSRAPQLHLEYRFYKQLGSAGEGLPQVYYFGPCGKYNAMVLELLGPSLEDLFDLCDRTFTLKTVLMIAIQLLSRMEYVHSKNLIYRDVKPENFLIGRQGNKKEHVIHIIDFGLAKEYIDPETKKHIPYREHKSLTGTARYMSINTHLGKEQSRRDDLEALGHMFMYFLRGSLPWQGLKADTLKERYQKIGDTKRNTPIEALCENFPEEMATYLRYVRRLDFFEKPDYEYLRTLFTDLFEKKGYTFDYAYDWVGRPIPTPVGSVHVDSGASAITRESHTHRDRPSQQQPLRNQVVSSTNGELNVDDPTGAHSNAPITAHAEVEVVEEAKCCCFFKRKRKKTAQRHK
Assay [19] has the same target. The conditions noted are these: at 1 µM.
The target in assay [20] is Casein kinase I isoform gamma-2 (Homo sapiens) (UniProt P78368). The conditions noted are these: at 0.1 µM.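 Note: values are mean inhibition figures reported as part of the GSK PKIS dataset.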
Sequence of Casein kinase I isoform gamma-2 (Homo sapiens) (P78368 whole entry, looked up, canonical isoform): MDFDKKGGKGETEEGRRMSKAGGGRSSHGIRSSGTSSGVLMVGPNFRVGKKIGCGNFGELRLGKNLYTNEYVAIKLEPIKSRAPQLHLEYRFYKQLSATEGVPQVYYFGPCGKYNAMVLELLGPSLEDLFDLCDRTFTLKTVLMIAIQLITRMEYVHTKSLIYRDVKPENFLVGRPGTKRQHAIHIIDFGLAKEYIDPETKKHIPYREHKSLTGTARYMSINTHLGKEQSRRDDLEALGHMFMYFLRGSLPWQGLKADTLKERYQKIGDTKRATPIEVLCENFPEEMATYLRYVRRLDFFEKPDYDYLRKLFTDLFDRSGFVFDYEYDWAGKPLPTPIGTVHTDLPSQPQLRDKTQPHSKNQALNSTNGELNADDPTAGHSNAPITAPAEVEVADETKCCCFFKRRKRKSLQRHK

A word on the inhibition: it is the relative decrease from the control value, in per cent.

Sequence of Serine/threonine-protein kinase pim-2 (Homo sapiens) (Q9P1W9 whole entry, looked up): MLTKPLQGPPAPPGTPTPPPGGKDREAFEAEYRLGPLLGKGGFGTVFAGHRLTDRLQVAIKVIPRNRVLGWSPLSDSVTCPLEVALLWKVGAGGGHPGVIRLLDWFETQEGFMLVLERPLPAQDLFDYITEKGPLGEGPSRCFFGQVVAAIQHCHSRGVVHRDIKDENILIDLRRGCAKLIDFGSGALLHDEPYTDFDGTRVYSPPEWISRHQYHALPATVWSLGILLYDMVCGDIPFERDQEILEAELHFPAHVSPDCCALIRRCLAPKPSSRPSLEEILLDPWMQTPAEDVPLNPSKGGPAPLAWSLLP
Sequence of Serine/threonine-protein kinase SIK1 (Homo sapiens) (P57059 whole entry): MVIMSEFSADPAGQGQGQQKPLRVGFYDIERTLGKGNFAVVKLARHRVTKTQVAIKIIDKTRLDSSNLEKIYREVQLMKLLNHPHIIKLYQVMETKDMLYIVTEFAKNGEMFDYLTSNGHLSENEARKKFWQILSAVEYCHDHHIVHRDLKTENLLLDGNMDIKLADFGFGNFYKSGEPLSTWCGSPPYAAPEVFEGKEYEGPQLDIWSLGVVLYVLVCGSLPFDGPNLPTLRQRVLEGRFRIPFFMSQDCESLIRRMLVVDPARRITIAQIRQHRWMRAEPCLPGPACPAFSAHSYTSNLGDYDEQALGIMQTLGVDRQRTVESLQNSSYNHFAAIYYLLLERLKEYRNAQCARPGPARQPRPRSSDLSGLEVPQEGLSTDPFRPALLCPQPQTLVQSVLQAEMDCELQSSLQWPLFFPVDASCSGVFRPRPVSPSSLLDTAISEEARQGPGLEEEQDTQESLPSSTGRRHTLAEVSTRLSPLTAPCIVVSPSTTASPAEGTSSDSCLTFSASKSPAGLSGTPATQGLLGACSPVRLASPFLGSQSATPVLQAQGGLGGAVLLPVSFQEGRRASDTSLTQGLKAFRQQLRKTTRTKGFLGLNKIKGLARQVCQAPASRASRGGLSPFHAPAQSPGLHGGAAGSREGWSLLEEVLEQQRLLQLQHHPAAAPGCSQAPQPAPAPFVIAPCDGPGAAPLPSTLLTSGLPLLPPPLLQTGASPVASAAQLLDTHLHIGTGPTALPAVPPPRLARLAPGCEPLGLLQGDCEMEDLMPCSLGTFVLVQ

For the compound `COC(=O)c1sc(-n2cnc3cc(OC)c(OC)cc32)cc1OCc1ccccc1C(F)(F)F`, the inhibition is -0.34% in assay [1]; -1.72% in [2]; -2.84% in assay [3]; 2.02% in assay [4]; -0.15% in assay [5]; 6.13% in [6]. Besides, the inhibition in assay [7] was 24.6%; in assay [8] it was 5.85%; in assay [9], 15.2%; in [10] it was 3.44%; in [11] it was 28.6%; in [12], 3.74%. For the same compound, the inhibition is 4.56% in assay [13]; 2.04% in assay [14]; 1.18% in assay [15]; -3.52% in assay [16]; 1.68% in assay [17]; 4.13% in assay [18]. The inhibition in assay [19] is 4.8%; in assay [20], 2.8%.
Take `Nc1nc(-c2ccc(F)cc2)c(-c2ccc3ncccc3n2)s1`: the inhibition came to 0.96% in [1]; 0.41% in assay [2]; 2.02% in assay [3]; 1.52% in [4]; 2.44% in assay [5]; 11.6% in [6]. Moreover, the inhibition in assay [7] is 7.23%; in [8], 8.76%; in [9] it was 11.6%; in assay [10], 3.41%; in assay [11], 6.6%; in [12] it was 4.27%. Also, the inhibition in assay [13] is 6.63%; in assay [14], 2.36%; in assay [15] it was 2.23%; in [16], 3.47%; in assay [17], 15.2%; in [18], 4.29%. For the same compound, the inhibition worked out at 10.5% in [19] and 3.47% in [20].
Consider `c1ccc(COc2ccc(Nc3ncnc4ccc(-c5ccco5)cc34)cc2)cc1`, for which the inhibition was 1.2% in assay [1]; -0.14% in assay [2]; 0.8% in [3]; 0.38% in [4]; 0.36% in assay [5]; 1.4% in assay [6]. For the same compound, the inhibition in assay [7] is 7.46%; in assay [8] it was -3.82%; in assay [9] it was 1.35%; in [10], -0.27%; in assay [11], 0.67%; in [12], -0.63%. The inhibition was 0.68% in assay [13]; 0.44% in assay [14]; -0.19% in assay [15]; -0.74% in [16]; 0.74% in assay [17]; 0.87% in [18]. Also, the inhibition was 1.15% in [19] and 1.03% in assay [20].
Turning to `CCN(CC)S(=O)(=O)c1ccc(OC)c(Nc2ncc(-c3ccccc3)o2)c1`, the inhibition in assay [1] came to 0.18%; in assay [2], 2.06%; in assay [3], 3.12%; in assay [4], 0.51%; in assay [5] it was 0.24%; in assay [6] it was 1.24%. In addition, the inhibition was 6.72% in assay [7]; 3.3% in assay [8]; 2.83% in assay [9]; 1.32% in assay [10]; 4.22% in [11]; 0.3% in assay [12]. The inhibition in assay [13] was -0.98%; in assay [14], -0.73%; in assay [15] it was -0.01%; in assay [16] it was 1.13%; in assay [17], 1.02%; in [18] it was 0.91%. In addition, the figures for the inhibition in assay [19] and in [20] were 0.27% and 0.3%, respectively.
Take `Cc1cccc2c1NC(=O)/C2=N\Nc1ccc(S(N)(=O)=O)cc1`: the inhibition in assay [1] is 0.28%; in assay [2], -0.05%; in assay [3] it was -2.33%; in assay [4], 0.84%; in assay [5], -0.06%; in [6], 6.76%. Also, the inhibition was found to be 2.58% in [7]; 7.86% in assay [8]; 2.38% in assay [9]; 2.84% in assay [10]; 3.42% in assay [11]; 1.83% in [12]. For the same compound, the inhibition in assay [13] was 3.05%; in [14], 0.81%; in [15], -1.61%; in assay [16], 1.01%; in assay [17], 4.19%; in assay [18] it was 2.88%. For the same compound, the inhibition was 3.11% in assay [19] and 1.59% in assay [20].
In the case of `Cc1ccc(O)cc1Nc1ccnc2cc(-c3ccccn3)ccc12`, the inhibition was 1.15% in assay [1]; -0.3% in assay [2]; -0.17% in assay [3]; 1.2% in assay [4]; 0.39% in assay [5]; 14.9% in assay [6]. Also, the inhibition in assay [7] worked out at 48.6%; in assay [8], 6.77%; in assay [9] it was 23.9%; in assay [10], 2.89%; in assay [11], 6.68%; in [12] it was 3.87%. Moreover, the inhibition in assay [13] was 3.16%; in [14], 1.09%; in assay [15], -1.1%; in [16], 3.78%; in assay [17], 12.5%; in [18], 4.65%. In addition, the results for the inhibition in [19] and in [20] were 11% and 2.73%, respectively.
